These results are taken from PubChem BioAssay AID2061166 (Soto Lab, Mitchell Center for Alzheimers Disease and …, 2025).

The structures appear in SMILES notation. Calls of active or inactive are those of the source.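 How the source made its calls: active means mean tau seeding fluorescence area under 1% of vehicle, meaning inhibition above a set limit; inactive means the rest.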

This assay deals with Microtubule-associated protein tau (Homo sapiens) (UniProt P10636). In words: blockers of AD brain-seeded tau fibril growth – biochemical, seed amplification, ThT fluorescence, primary screen (AID 2061166). Conditions: Recombinant tau seeded by AD brain, ThT fluorescence AUC; at 100 µM; stronger effect = higher value.
Microtubule-associated protein tau (Homo sapiens), sequence (P10636 whole entry, looked up): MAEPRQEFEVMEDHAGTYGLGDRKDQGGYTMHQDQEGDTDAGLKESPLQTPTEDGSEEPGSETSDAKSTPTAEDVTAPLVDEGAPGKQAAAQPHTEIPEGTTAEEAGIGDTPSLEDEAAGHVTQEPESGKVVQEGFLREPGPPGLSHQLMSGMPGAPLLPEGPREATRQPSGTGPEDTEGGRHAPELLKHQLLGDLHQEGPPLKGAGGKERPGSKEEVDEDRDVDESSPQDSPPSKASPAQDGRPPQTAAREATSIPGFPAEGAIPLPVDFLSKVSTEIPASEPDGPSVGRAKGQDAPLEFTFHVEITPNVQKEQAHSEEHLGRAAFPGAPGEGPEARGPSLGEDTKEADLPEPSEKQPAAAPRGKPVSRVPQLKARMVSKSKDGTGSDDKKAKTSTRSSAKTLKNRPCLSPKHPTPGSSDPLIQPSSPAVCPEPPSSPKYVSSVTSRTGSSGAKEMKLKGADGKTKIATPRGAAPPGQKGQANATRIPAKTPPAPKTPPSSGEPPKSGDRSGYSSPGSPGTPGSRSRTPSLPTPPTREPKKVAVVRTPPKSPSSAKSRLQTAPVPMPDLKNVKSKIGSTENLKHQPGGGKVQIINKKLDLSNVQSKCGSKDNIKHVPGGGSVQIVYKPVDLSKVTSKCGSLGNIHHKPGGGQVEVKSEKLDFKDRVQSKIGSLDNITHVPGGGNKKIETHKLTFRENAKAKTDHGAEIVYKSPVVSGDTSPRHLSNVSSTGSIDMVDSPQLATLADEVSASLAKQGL
For orientation: inhibition means the drop in the measured response relative to a control, in per cent. For `O=C(OC1CN2CCC1CC2)N1CCc2ccccc2C1c1ccccc1` (stereo unspecified), the inhibition was -37.8% (inactive).

As for `Cn1cnc2c(F)c(Nc3ccc(Br)cc3Cl)c(C(=O)NOCCO)cc21`, the inhibition was -4.66% (inactive).

Turning to `CNS(=O)(=O)CCc1ccc2[nH]cc(C3CCN(C)CC3)c2c1`, the inhibition is -30.8% (inactive).

For the compound `Cc1nc2c([nH]1)CCN(C(=O)c1ccc(NC(=O)c3ccccc3-c3ccccc3)cc1)c1ccccc1-2`, the inhibition was 6.08% (inactive).

As to `CCN(CC)C(=S)SSC(=S)N(CC)CC`, the inhibition was -17.5% (inactive).

Regarding `Cc1ccc2c(c1)c1c(n2CCc2ccc(C)nc2)CCN(C)C1`, the inhibition was -29.9% (inactive).

For the compound `CCc1cc2c(cc1N1CCC(N3CCOCC3)CC1)C(C)(C)c1[nH]c3cc(C#N)ccc3c1C2=O`, the inhibition was -7.3% (inactive).

Regarding `CC1COc2c(N3CCN(C)CC3)c(F)cc3c(=O)c(C(=O)O)cn1c23` (stereo unspecified), the inhibition was -27.6% (inactive).

For `CC(=O)C1CCC2C3CC=C4CC(O)CCC4(C)C3CCC12C` (stereo unspecified), the inhibition is 41.9% (inactive).

Turning to `CN(C)CCc1c[nH]c2ccc(Cn3cncn3)cc12`, the inhibition is -4.86% (inactive).

As to `COc1ccc(Cc2cnc(N)nc2N)cc1OC`, the inhibition was 37.1% (inactive).

In the case of `CC(=O)c1c(O)c(C)c(O)c2c1OC1=CC(=O)C(C(C)=O)C(=O)C12C` (stereo unspecified), the inhibition was 21.4% (inactive).

In the case of `CC(C)(C)c1cc(C(C)(C)C)c(NC(=O)c2c[nH]c3ccccc3c2=O)cc1O`, the inhibition is -88.7% (inactive).

`CNCCC(Oc1cccc2ccccc12)c1cccs1` (stereo unspecified): the inhibition was 48.5% (inactive).

For the compound `Cc1c(N)c(=O)n(-c2ccccc2)n1C`, the inhibition was 0.254% (inactive).

Consider `C#Cc1cccc(Nc2ncnc3cc(OCCOC)c(OCCOC)cc23)c1`, for which the inhibition was -11.4% (inactive).
